# In the library only some 3.9% were active in any assay of this set; here they are far more common.
# Mtb FBA inh: inhibits M. tuberculosis FBA enzyme. P9WQA3. purified M. tuberculosis FBA, fluorescence read-out. inhibition, % at 1 µM. 360,000 tested, 2.3% active; in the data active = inhibition above about 27%;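 also: 0% = vehicle and 100% = reference inhibitor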
# Target sequence (P9WQA3 whole entry, looked up): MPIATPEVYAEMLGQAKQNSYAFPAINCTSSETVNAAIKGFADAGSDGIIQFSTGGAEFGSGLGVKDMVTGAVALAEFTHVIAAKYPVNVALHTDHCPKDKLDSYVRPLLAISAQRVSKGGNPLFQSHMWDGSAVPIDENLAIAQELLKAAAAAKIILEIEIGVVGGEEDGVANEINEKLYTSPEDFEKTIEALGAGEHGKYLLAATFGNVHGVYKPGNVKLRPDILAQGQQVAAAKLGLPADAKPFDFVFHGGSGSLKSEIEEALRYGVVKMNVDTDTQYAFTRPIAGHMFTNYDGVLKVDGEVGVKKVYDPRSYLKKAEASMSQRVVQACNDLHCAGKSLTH
# GDH-TPI inh: counter-screen for M. tuberculosis FBA inhibitors: GDH-TPI coupled enzymes | GDH-TPI coupled enzyme counterscreen, NADH absorbance | inhibition, % at 4.8 µM | 360,000 tested, 1.2% active; in the data active = inhibition above about 30%;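 also: 0% = DMSO wells and 100% = wells lacking the enzyme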
# PrPC surface inh: reduces human prion protein on the cell surface. cell surface PrPC, TR-FRET read-out. inhibition, % at 13.8 µM. 370,000 tested, 0.43% active. AID 720596; in the data active = inhibition above about 24%; also: 0% = median of the test wells and 100% = reference compound wells
# Vc quorum ag: induces V. cholerae light production without autoinducers; V. cholerae BH1578 lux reporter, luminescence, 6 h; activation, % at 18.7 µM; 350,000 tested, 0.16% active; AID 588436; in the data active = activation mostly above about 9.7%, no sharp cut-off
# SARS 3CLpro inh: SARS-CoV 3CLpro protease inhibition. P0C6X7. recombinant SARS-CoV 3CLpro, quenched FRET peptide cleavage. inhibition, % at 6 µM. 290,000 tested, 0.14% active; in the data active = inhibition above about 12%
# Starred values were filed as active, the others as inactive; i = inactive; nt = no result given; + = active, no number.
SMILES,Mtb FBA inh,GDH-TPI inh,PrPC surface inh,Vc quorum ag,SARS 3CLpro inh
CN(C)Cc1c(O)ccc2cc(-c3nc4ccccc4n3C)c(=O)oc12,+,-7.4,-20.3,0.5,-7.6
CCOC(=O)C(=CNc1ccccc1N1CCOCC1)C(=O)OCC,-0.7,50.3*,-1.9,i,2.1
COCCn1c(=N)c(C(=O)NCc2ccco2)cc2c(=O)n3cc(C)ccc3nc21,148.8*,4.5,-58.4,-0.3,-0.1
CCCC(=O)c1cc2ccccc2oc1=O,0.9,0.0,3.2,2.9,-3.0
CCOC(=O)c1ccc(NC(=S)P(=O)(c2ccccc2)c2ccccc2)cc1,-3.2,4.0,8.8,-0.3,nt
Cc1cc2c(cc(C(=O)O)n2C)s1,4.8,-4.0,-1.7,-1.4,0.4
COc1ccc(/C=C/C(=O)O/N=C(\N)c2ccccc2)cc1OC,6.0,39.6*,-6.1,-0.6,6.1
CC(C)[C@@H]1Cc2[nH]n(C)c(=O)c2[C@H](c2ccc(F)cc2)O1,nt,nt,-2.1,nt,nt
O=C(NCCN1CCOCC1)C(=O)NCC1OCCCN1S(=O)(=O)c1cc(F)ccc1F (stereo unspecified),0.4,-7.2,3.8,-0.1,-0.8
CC(=O)N1CCN(C2=NC(=O)/C(=C/c3ccc(OS(=O)(=O)c4ccccc4)cc3)S2)CC1,0.3,31.5*,-1.1,i,-2.7
CCOCCCNC(=O)c1cn(C)c2ccc(S(=O)(=O)N3CCCCC3)cc2c1=O,1.4,7.4,-1.0,-12.9,-0.8
Cc1ccc(Nc2c(-c3ccco3)nc3ccccn23)cc1,121.2*,22.2,15.7,-0.3,-3.0
COc1ccc(/C=C/C(=O)Nc2nnc(C(C)C)s2)cc1OC,5.6,34.0*,7.6,-1.4,1.9
COc1cc(C(=O)NCC(=O)OCCN2C(=O)c3ccccc3C2=O)cc(OC)c1OC,1.4,1.8,-3.9,-0.2,4.7
O=C(O)c1ccc(-c2nc(-c3ccccc3)c(-c3ccccc3)[nH]2)cc1,+,29.7,-3.1,-1.7,-1.9
COc1ccc(CC(=O)Nc2cccc(S(=O)(=O)N3CCCCCC3)c2)cc1OC,0.9,4.1,14.7,-0.3,0.2
COC(=O)C1=CNC=C(C(=O)OC)C1c1ccc(C(=O)OC)cc1,115.4*,4.2,0.0,nt,3.1
Cc1cc(NS(=O)(=O)c2ccc(NC(=O)/C=C/c3ccco3)cc2)nc(C)n1,3.0,47.8*,-6.0,-0.4,-2.5
CCOC(=O)[C@@]12CCC3=C1N(CCC3)C(=O)[C@H](CC(=O)N1CCCC1)C2,nt,nt,2.7,nt,nt
Cc1nc2ccc(-c3nc4ccc(N)cc4[nH]3)cc2[nH]1,+,3.8,-2.2,-0.5,-6.1
CSCCC(NC(=O)COc1ccccc1)C(=O)N(C)Cc1cccc(F)c1 (stereo unspecified),-0.3,5.7,-5.2,i,nt
Cc1nc(S/C(=C/c2ccc(OCc3ccc(C(=O)O)cc3)cc2)C(=O)O)n[nH]1,3.6,31.3*,5.6,-1.3,3.3
CC(=O)NC(Cc1ccccc1C)C(=O)NC1CCN(c2c3c(nc4ncnn24)CCC3)CC1 (stereo unspecified),nt,nt,0.2,nt,nt
COc1ccc(Oc2coc3c(CN(C)C)c(O)ccc3c2=O)cc1,14.8,19.1,0.3,i,4.5
COc1cccc2sc(Nc3nc(-c4cc5ccccc5oc4=O)cs3)nc12,1.3,15.1,1.4,-0.1,3.4
SMILES,Mtb FBA inh,GDH-TPI inh,PrPC surface inh,Vc quorum ag,SARS 3CLpro inh
CCOC(=O)CSc1nc2sc3c(c2c(=O)n1C1CCCCC1)CCN(C)C3,20.5,39.2*,3.9,-0.6,-3.1
CNc1nnc(-c2ccncc2)s1,145.1*,16.5,-7.8,i,3.0
COc1ccc(C2CC(C(F)(F)F)n3nc(C(=O)NCc4c(C)nn(C)c4C)c(Cl)c3N2)cc1 (stereo unspecified),-0.7,-10.2,13.7,-7.7,-1.5
COc1ccc(C(=O)Nc2ccc3nc4n(c(=O)c3c2)CCCCC4)cc1OC,-1.8,-8.0,-7.2,0.8,nt
CC[n+]1c(/C=C(/C)SC)sc2ccccc21,2.2,38.3*,-5.1,0.0,-1.8
O=C(c1ccc(NC(=O)C(c2ccccc2)c2ccccc2)cc1)c1ccc(C(=O)O)c(C(=O)O)c1,-3.0,-11.7,-6.1,-0.8,2.8
C/C=C/c1ccc([C@H]2[C@@H](CN(CC(C)C)S(=O)(=O)c3ccccc3[N+](=O)[O-])N(C(=O)Nc3cccc(OC)c3)[C@H]2CO)cc1,nt,nt,3.3,nt,nt
CCNc1nnc(-c2ccncc2)s1,136.0*,21.0,0.5,-0.4,-0.7
Cc1cccc(Nc2ccccc2C(=O)OCC(=O)N2CCOCC2)c1C,2.4,3.2,-2.9,-0.3,3.3
Cc1csc(NC(=O)CSCC(=O)O)c1-c1nc2ccccc2s1,-0.1,34.6*,12.6,-0.4,0.9
CCN(CC)C(=O)c1sc(NC(=O)Cc2ccccc2)c(C#N)c1C,3.4,7.8,3.8,2.2,1.4
COc1ccc(CN(C(=O)CSc2nnc(-c3ccccc3C)o2)c2ccc(F)cc2)cc1,+,-15.5,-5.4,1.5,-1.6
COc1ccc(C2OC(=O)CC2C(=O)NCc2ccc(Cl)cc2)cc1OC (stereo unspecified),5.3,-1.9,-4.3,-0.2,6.8
COc1cc(C#Cc2c(-c3cncn3C)n(C)c3ccc(-c4ccc(OC)nc4)cc23)cc(OC)c1,8.3,13.8,-6.3,-0.3,nt
COc1ccc(/C=N/NC(=O)c2ccncc2)cc1CSc1nc2ccccc2s1,2.2,30.9*,6.7,-0.3,-1.0
O=C(N/N=C/c1ccccc1)c1ccc(CN2C(=O)c3cccc4cccc2c34)cc1,0.9,7.7,-3.8,-0.3,1.4
CCOc1ccc(C=Nn2c(-c3cccc(OC(C)C)c3)n[nH]c2=S)cc1,nt,nt,-3.8,nt,nt
CC(C)N1CCC(C)(C(=O)Nc2ccc(-n3cccc3)cc2)C1 (stereo unspecified),5.0,2.6,-9.3,i,nt
O=C(/C=C/c1ccc2c(c1)OCO2)Nc1nc(-c2ccc(F)cc2F)cs1,nt,nt,nt,nt,0.7
Cc1cccc(/N=C/c2c(O)[nH]c3ccccc23)n1,0.2,45.0*,-8.6,i,3.9
CCOc1ccc(C2=CS/C(=C(\C#N)c3nnc4n3CCCCC4)N2CC)cc1,-0.9,31.9*,5.6,4.0,1.0
CCOc1cc(/C=N/n2cnnc2)ccc1O,2.6,33.9*,0.8,-1.5,2.8
CCOC(=O)Cc1csc(-n2sc3ccccc3c2=O)n1,-1.0,3.6,6.4,i,1.8
O=C(/C(=C/c1ccc(Cl)cc1)c1nc2ccccc2[nH]1)c1ccccc1,-0.9,17.4,6.2,-0.3,2.1
COC(=O)c1sccc1NC(=O)Nc1ccc(F)cc1F,2.2,7.3,-4.5,-0.6,4.2
COc1ccc(-c2nc(C(N)=O)c3[nH]c(=O)n(-c4ccccc4OC)c3n2)c(OC)c1,6.8,25.4,0.6,-0.2,-1.2
COc1ccc(/C=N/Nc2nc(C)cc(-c3ccccc3)n2)cc1OC,0.1,30.3,-7.9,i,-4.3
O=C(NCc1ccccc1F)c1ccc(S(=O)(=O)N2CCCCCC2)cc1,-0.1,-3.2,9.3,i,nt
C=CCN1C(c2ccccc2)=CS/C1=C(\C#N)c1nnc2n1CCCCC2,-6.2,17.2,-4.7,1.6,3.8
CCC(N=c1cc(-c2ccc(OC)cc2)oc2ccc(C)cc12)C(=O)O (stereo unspecified),+,31.1*,-4.1,-4.2,-0.3

# Screens (PubChem)
